Screening data deposited in PubChem by National Center for Advancing Translational Sciences (NCATS).
D3 antag: D3 dopamine receptor (human) antagonism; P35462; 360,000 compounds, 2.5% hits; max response, negative = inhibition, %; D3R cells, DiscoveRx beta-arrestin luminescence, antagonist mode; stronger effect = lower value; in the data active = max response below about -50%; inconclusive = no clear call, values can overlap the other calls; note: % is set by controls: 0 for no effect and ±100 for the full control effect
Target sequence (P35462 whole entry, looked up): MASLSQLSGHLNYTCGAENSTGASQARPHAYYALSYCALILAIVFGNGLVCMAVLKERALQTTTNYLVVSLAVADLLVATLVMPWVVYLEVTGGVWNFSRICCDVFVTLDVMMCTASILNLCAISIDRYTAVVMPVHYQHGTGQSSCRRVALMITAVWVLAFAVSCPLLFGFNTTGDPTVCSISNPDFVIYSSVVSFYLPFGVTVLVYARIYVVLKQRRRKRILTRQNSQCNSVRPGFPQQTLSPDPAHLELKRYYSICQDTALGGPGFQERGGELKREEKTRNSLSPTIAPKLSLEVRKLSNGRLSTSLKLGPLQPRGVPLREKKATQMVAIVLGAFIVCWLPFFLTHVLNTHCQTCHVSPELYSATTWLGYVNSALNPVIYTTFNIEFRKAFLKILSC
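Cells expressing the human receptor were seeded at 1500 cells/well, incubated overnight at 37 degrees C in 5% CO2, then exposed to library compounds with dopamine controls for 90 minutes at 37 degrees C before luminescent detection.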
DRD3 agonist: agonists of human D3 dopamine receptor; D3R DiscoveRx beta-arrestin cells, luminescence, 90 min; 410,000 compounds, 0.58% hits; AID 652048; max activation, %; P35462; in the data active = max activation above about 30%; note: 0% is about no effect
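Agonist-mode cell screen: cells plated at 1500/well and incubated overnight at 37 °C, then exposed to library compounds for 90 min at 37 °C. Detection reagent was added for 30–60 min at room temperature, and luminescence was read.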
TGFb SMAD3 inh: blocks TGF-b signaling; 410,000 compounds, 1.2% hits; HepG2 CAGA-GFP TGF-b/SMAD3 reporter, GFP fluorescence, 18 h; TGF-beta stimulated, 500 pg/mL final; AID 588855; Potency, µM (doses to about 46.1 µM), for the others: at the top dose activity, negative = inhibition, most hits filed as inhibitors; note: potency is the fitted concentration of half-maximal effect; % is set by controls: 0 for no effect and ±100 for the full control effect; nearly all actives have a fitted effect of over 65% in size
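Using HEPG2 CAGA-GFP reporter cells at 1000 cells/well, we pinned test compounds, stimulated with recombinant TGF-beta (500 pg/mL final) and measured total well GFP after 18 h.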
ATXN2 expr inh: inhibitors of ATXN2 expression; Potency, µM (top dose mostly 57 µM), for the others: top-dose activity change, negative = inhibition, hits mostly inhibitors; 360,000 compounds, 0.72% hits; HEK-293 ATXN2-luciferase reporter, luminescence, 24 h; note: potency is the fitted concentration of half-maximal effect; % is set by controls: 0 for no effect and ±100 for the full control effect; nearly all actives have a fitted effect of over 55% in size
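ATXN2-luciferase reporter cells (luciferase flanked by upstream and downstream ATXN2 gene portions) were treated 24 h at 37 °C with compounds at up to 57 uM. SteadyGlo luminescence gave expression; GF-AFC fluorescence gave viability.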
ATXN viability: cell viability loss in ATXN counter-screen; S2 cells (HEK-293 line with an ATXN2-luciferase reporter) viability, CellTiter-Fluor protease fluorescence, 24 h; AID 651635; 400,000 compounds, 0.49% hits; Potency, µM (titrated, usually from 56.7 µM), usual class: cytotoxic; note: potency is the fitted concentration of half-maximal effect; nearly all actives have a fitted effect of over 40% in size
HepG2 viability: HepG2 cytotoxicity, counter-screen for TGF-b inhibitors; HepG2 CAGA-GFP viability, ATP luminescence, 18 h; Potency, µM (highest dose often 46.1 µM), without a hit: at the highest dose activity change, negative = cytotoxicity, usual class: cytotoxic; 410,000 compounds, 0.76% hits; AID 588856; note: potency is the fitted concentration of half-maximal effect
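CellTiter-Glo luminescence gave cytotoxicity after 18 hours at 37 degrees C. The cells were HepG2 CAGA-GFP in 1% FBS DMEM, stimulated with 500 pg/mL TGF-beta after compound addition. %Activity was normalised to no-cell wells (complete cell-killing) and DMSO (no toxicity), and curves were fitted and classified.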
Active calls of the source: *; [ ] = remark or other dose. The list is not random: actives were taken first. Their share in the collection is about 4.8%. Unless noted, calls come from the whole dose curve; as a rule, active = well fitted curve in the direction sought with a large enough effect; inconclusive = small, poorly fitted or top-dose-only effect, or another doubt; inactive = no such curve, though single readings can be large; an effect the other way counts as inactive or inconclusive.

What do the screens show for `O=C(Nc1cccc(-c2ccc(N3CCCCC3)nn2)c1)C(F)(F)F`?
D3 antag: -20; DRD3 agonist: -1; TGFb SMAD3 inh: 16%; ATXN viability: inconclusive; HepG2 viability: 8.9µM*

Results for OCCN(CC(O)Cn1ccc2ccccc21)CC(O)Cn1ccc2ccccc21 (configuration not stated) ?
D3 antag: -6; DRD3 agonist: 0; TGFb SMAD3 inh: inconclusive; ATXN2 expr inh: -8%; ATXN viability: inactive; HepG2 viability: -37%

What do the screens show for `CCOc1ccc(Br)cc1S(=O)(=O)Nc1ccc(C(=O)Nc2ccccc2OC)cc1`?
D3 antag: -51*; DRD3 agonist: -22; TGFb SMAD3 inh: 2%; ATXN2 expr inh: -24%; ATXN viability: inactive; HepG2 viability: 2%

Results for O=S1(=O)[C@H]2C[C@H](CO)O[C@@]2(CO)CN1Cc1ccc(-c2cccc(Cl)c2)cc1 ?
D3 antag: 19; DRD3 agonist: 9; TGFb SMAD3 inh: inconclusive; ATXN2 expr inh: -21%; ATXN viability: inactive; HepG2 viability: -31%

How did Cc1ccnc(NC(=O)c2ccc(S(=O)(=O)N3CCCCCC3)cc2)c1 do in these assays?
D3 antag: -25; DRD3 agonist: -10; TGFb SMAD3 inh: -23%; ATXN2 expr inh: 33%; ATXN viability: inactive; HepG2 viability: 2.2µM*

What do the screens show for `COc1cc(NC(=O)C2CCN(S(=O)(=O)c3ccc4c(c3)CCCC(=O)N4)CC2)cc(OC)c1`?
DRD3 agonist: 8; TGFb SMAD3 inh: 27%; ATXN2 expr inh: 2%; ATXN viability: inactive; HepG2 viability: -1%

How did O=C(O)CCCN1C(=O)C2C3CCC(C3)C2C1=O (configuration not stated) do in these assays?
D3 antag: -73*; DRD3 agonist: 3; TGFb SMAD3 inh: -3%; ATXN viability: inactive; HepG2 viability: -1%

What do the screens show for `Cc1ccc(S(=O)(=O)N(C(=O)c2ccncc2)c2ccc(OC(=O)c3ccncc3)c3ccccc23)c(C)c1`?
D3 antag: -8; DRD3 agonist: 4; TGFb SMAD3 inh: inconclusive; ATXN2 expr inh: inconclusive; ATXN viability: inconclusive; HepG2 viability: -8%

Results for COc1ccc(N2CCN(C(=O)CS(=O)(=O)c3cccc4nsnc34)CC2)cc1 ?
DRD3 agonist: -1; TGFb SMAD3 inh: 7%; ATXN2 expr inh: 4%; ATXN viability: inactive; HepG2 viability: -9%

What do the screens show for `CN1C(=O)/C(=C2\SC(N3CCCCCC3)=NC2=O)c2ccccc21`?
D3 antag: -67*; DRD3 agonist: 2; TGFb SMAD3 inh: -3%; ATXN2 expr inh: 48%; ATXN viability: inactive; HepG2 viability: -12%

What do the screens show for `CCCS(=O)(=O)NCCc1sc2nc(-c3ccc(F)cc3)nn2c1C`?
DRD3 agonist: 9; TGFb SMAD3 inh: -32%; HepG2 viability: -21%

What do the screens show for `CC(=O)N1CCCc2cc(S(=O)(=O)N(C)CC(=O)Nc3ccc(C(C)C)cc3)ccc21`?
DRD3 agonist: 10; TGFb SMAD3 inh: -8%; ATXN2 expr inh: -23%; ATXN viability: inconclusive; HepG2 viability: -36%

How did COc1ccc(Nc2nc3ccccc3nc2NS(=O)(=O)c2cccs2)c(OC)c1 do in these assays?
D3 antag: -101*; DRD3 agonist: -15; TGFb SMAD3 inh: 1%; ATXN viability: inactive; HepG2 viability: 2%

Results for CCn1c(CC(=O)Nc2ccc(Cl)c(Cl)c2)nnc1SCc1ccc(C)cc1 ?
D3 antag: -93*; DRD3 agonist: 7; TGFb SMAD3 inh: -2%; ATXN2 expr inh: 4%; ATXN viability: inconclusive; HepG2 viability: 10%

How did CCOc1ccc(CN2C(=O)c3ccccc3C2C(=O)NC(C)CC)cc1OC (configuration not stated) do in these assays?
D3 antag: -63*; DRD3 agonist: 0; TGFb SMAD3 inh: 12%; ATXN2 expr inh: -6%; ATXN viability: inactive; HepG2 viability: 2%

How did CCOC(=O)N1CCN(Cc2ccc3c(c2)CN(C(=O)c2sc(C)nc2C)CCO3)CC1 do in these assays?
ATXN viability: inactive

Results for C[C@](Cc1c[nH]c2ccccc12)(NC(=O)OC1C2CC3CC(C2)CC1C3)C(=O)NC[C@H](NC(=O)CCC(=O)O)c1ccccc1 (some centres not stated) ?
ATXN2 expr inh: -2%

How did CC(=O)Nc1ccc(NC(=O)C2Cc3c(-c4ccc(Cl)cc4)ccnc3O2)cc1 (configuration not stated) do in these assays?
D3 antag: 11; DRD3 agonist: 5; TGFb SMAD3 inh: 9%; ATXN2 expr inh: -1%; ATXN viability: inactive; HepG2 viability: -25%

How did Cc1cccn2c(=O)cc(CSc3nnc(NC(=O)COc4ccccc4)s3)nc12 do in these assays?
DRD3 agonist: -3; TGFb SMAD3 inh: 2%; HepG2 viability: -1%

What do the screens show for `CCC1CCCCN1C(=O)COC(=O)c1n[nH]c2ccccc12` (configuration not stated)?
D3 antag: 2; DRD3 agonist: -2; TGFb SMAD3 inh: -9%; ATXN2 expr inh: 2%; ATXN viability: inactive; HepG2 viability: 9%

What do the screens show for `Cc1cccc(NC(=O)C2CCN(S(=O)(=O)c3ccc4c(c3)OCCCO4)CC2)n1`?
D3 antag: 10; DRD3 agonist: -13; TGFb SMAD3 inh: inconclusive; ATXN2 expr inh: -23%; ATXN viability: inactive; HepG2 viability: 3%

Results for FC(F)(F)c1cnc(NNC(=S)Nc2ccccc2Cl)c(Cl)c1 ?
D3 antag: -75*; DRD3 agonist: -17; TGFb SMAD3 inh: 7.1µM*; ATXN2 expr inh: 6µM*; ATXN viability: inactive; HepG2 viability: -49%

What do the screens show for `CCOc1ccc(S(=O)(=O)N2CCOCC2)cc1NC(=O)c1ccccc1F`?
D3 antag: -9; DRD3 agonist: 79*; TGFb SMAD3 inh: -7%; ATXN2 expr inh: -14%; ATXN viability: inactive; HepG2 viability: 6%

How did COC(=O)c1cccc(NC(=O)c2cccc(-n3cnnn3)c2)c1 do in these assays?
D3 antag: -2; DRD3 agonist: -5; TGFb SMAD3 inh: -18%; ATXN viability: inactive; HepG2 viability: -17%

Results for COc1ccc(CNC(=O)c2ccc(-c3nc(CSc4ccccc4)c(C)o3)cc2)cc1OC ?
DRD3 agonist: -5; TGFb SMAD3 inh: 1%; ATXN2 expr inh: -8%; ATXN viability: inactive; HepG2 viability: -15%

Results for Cc1ccccc1C(=O)N1CCN(c2ccc(NC(=S)NC(=O)c3ccco3)cc2)CC1 ?
D3 antag: 19; DRD3 agonist: 0; TGFb SMAD3 inh: inconclusive; ATXN viability: 14µM*; HepG2 viability: -24%

What do the screens show for `O=C1Nc2c(Cl)cc(Cl)cc2C1=O`?
D3 antag: -93*; DRD3 agonist: -12; TGFb SMAD3 inh: inconclusive; ATXN2 expr inh: -15%; ATXN viability: inactive; HepG2 viability: -55%
